Bioassay records from PubChem BioAssay.
TDP1 block – qHTS Assay for Inhibitors of Tyrosyl-DNA Phosphodiesterase (TDP1) | AID 485290, 2010 | Potency, µM (doses to about 130 µM), hits mostly inhibitors | recombinant TDP1, AlphaScreen DNA substrate cleavage | 0.28% of 350,000 active | Tyrosyl-DNA phosphodiesterase 1 (Homo sapiens), Q9NUW8; also: nearly all actives have a fitted effect of over 40% in size
Target sequence (Q9NUW8 whole entry, looked up): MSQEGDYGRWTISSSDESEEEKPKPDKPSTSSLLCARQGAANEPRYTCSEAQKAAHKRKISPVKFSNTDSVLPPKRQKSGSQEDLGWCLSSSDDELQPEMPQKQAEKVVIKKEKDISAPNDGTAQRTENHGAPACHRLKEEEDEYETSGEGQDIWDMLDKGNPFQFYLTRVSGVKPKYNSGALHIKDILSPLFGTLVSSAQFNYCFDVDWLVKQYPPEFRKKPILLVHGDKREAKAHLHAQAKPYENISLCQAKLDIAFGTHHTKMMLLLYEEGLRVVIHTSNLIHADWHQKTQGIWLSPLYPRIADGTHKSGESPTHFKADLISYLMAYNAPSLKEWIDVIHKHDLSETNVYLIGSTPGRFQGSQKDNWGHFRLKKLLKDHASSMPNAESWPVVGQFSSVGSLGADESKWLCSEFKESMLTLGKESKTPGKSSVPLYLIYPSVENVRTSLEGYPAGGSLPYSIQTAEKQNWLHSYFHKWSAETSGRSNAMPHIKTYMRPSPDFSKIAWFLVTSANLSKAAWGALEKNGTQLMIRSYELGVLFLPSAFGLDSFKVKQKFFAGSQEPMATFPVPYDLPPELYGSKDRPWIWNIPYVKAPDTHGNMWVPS
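Compounds were preincubated with Tdp1 (1 nM final) for 15 min at room temperature before substrate (15 nM final) started a 5 min reaction; beads (10 ug/ml final) were then added for 10 min before AlphaScreen detection.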
DT40 TDP1 CPT – qHTS for Inhibitors of human tyrosyl-DNA phosphodiesterase 1 (TDP1): qHTS in cells in presence of CPT | chicken DT40 Tdp1-/-;hTDP1 cells + 20 nM CPT, ATP luminescence, 48 h | Potency, µM (titrated, usually from 46.2 µM), usual class: inhibitors | 12% of 420,000 active | AID 686979, 2013; also: nearly all actives have a fitted effect of over 55% in size
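Cell growth measured by CellTiter-Glo luminescence after a minimum 48 h, 37 C compound exposure with 20 nM CPT in Tdp1-knockout DT40 cells stably expressing hTDP1, seeded 400/well; qHTS titration format.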
DT40 TDP1 no CPT – qHTS for Inhibitors of human tyrosyl-DNA phosphodiesterase 1 (TDP1): qHTS in cells in absence of CPT; Potency, µM (top dose mostly 46.2 µM), usual class: inhibitors; 15% of 420,000 active; AID 686978, 2013; DT40 Tdp1-/- hTDP1 cells, no CPT, ATP luminescence, 48 h; also: nearly all actives have a fitted effect of over 55% in size
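Stably hTDP1-transfected Tdp1-null chicken DT40 cells were treated with library compounds minus camptothecin and grown for at least 48 hr at 37 °C, after which cellular ATP was quantified by luminescence.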
miR-21 act – qHTS Assay for Modulators of miRNAs and/orActivators of miR-21; HeLa miR-21 FLuc reporter, luciferase, 48 h; Potency, µM (series often up to 38.3 µM), actives largely listed as activators; 340,000 tested, under 10 active;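 also: miR-21 action dims this reporter so a rising signal means less miR-21 action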
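HeLa miR-21-FLuc reporter line, endogenous miR-21; 2000 cells/well in DMEM/10% FBS; compound titration up to ~40uM final, 48 h, 37 degree Celsius; luciferase detection reagent, 15 min lysis, CCD luminescence.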
uPA generation – qHTS for Inhibitors of Cell Surface uPA Generation. cell surface uPA generation assay, qHTS. 0.31% of 330,000 active. Potency, µM (titrated, usually from 38.3 µM), actives largely listed as inhibitors; active = well fitted inhibition curve with a large enough effect; inconclusive = small, poorly fitted or top-dose-only effect; inactive = no such curve, though single readings can be large or run the other way; tested in mouse RAW 264.7 cells; also: nearly all actives have a fitted effect of over 55% in size
A number is an active result; - = inactive; ? = inconclusive; . = no result given; ! = repeats disagree; [ ] = another dose, or the depositor's remark. Only some compounds are listed: those with a hit (about 16% of all), similar ones and a draw of the others. Unless noted, calls follow the shape of the dose curve; as a rule, active = well fitted curve in the direction sought with a large enough effect; inconclusive = small, poorly fitted or top-dose-only effect, or another doubt; inactive = no such curve, though single readings can be large; an effect the other way counts as inactive or inconclusive.

SMILES	TDP1 block	DT40 TDP1 CPT	DT40 TDP1 no CPT	miR-21 act	uPA generation
CC1(C(=O)O)CCN1C(=O)c1cccnc1Oc1ccccc1 (centres undefined)	.	-	-	.	.
Cc1cc(NC(=O)c2c(Br)cnn2C)no1	-	-	-	-	-
Cc1ccc(NC(=O)/C=C/c2ccco2)nc1	.	0.013µM	0.0058µM	-	-
CCOC(=O)CNc1nc(C#N)nc(N2CCOCC2)n1	-	13µM!	?	-	-
Cc1ccc(N(C(=O)c2sc(C)nc2C)C(C(=O)NCc2ccco2)c2ccccc2)cc1 (centres undefined)	-	?	?	-	-
C/C(=C\c1ccco1)C1C(C#N)=C(N)OC2=C1C(=O)CC(C)(C)C2 (centres undefined)	-	25.9µM	?	-	-
O=C1/C(=C/c2cccc([N+](=O)[O-])c2)CCc2ccccc21	-	?	14.6µM	-	-
OC(c1cccc(F)c1)c1ncc(-c2ccc(C(F)(F)F)cc2)[nH]1 (centres undefined)	.	?	16µM	.	.
O=c1cc(CN2CCN(Cc3ccc(F)cc3)C(CCO)C2)[nH]c2ccccc12 (centres undefined)	.	-	-	-	-
CC(=O)NC(CC(=O)NC(C)c1ccc(Cl)cc1Cl)c1ccccc1 (centres undefined)	-	-	-	-	-
COc1cc(OC)cc(C(=O)OCC(=O)N2CCCC2)c1	-	-	-	-	-
O=C(NC1CCN(Cc2cccc([N+](=O)[O-])c2)CC1)c1ccccc1	.	-	-	-	-
COc1ccc(OC)c(-c2cc(C(=O)Nc3c(C)nn(Cc4ccc(C)cc4)c3C)no2)c1	-	21µM	18µM	-	.
COC(=O)c1ccccc1NC(=O)c1c(NC(=O)c2ccco2)sc2c1CCC(C(C)(C)C)C2 (centres undefined)	.	-	-	-	.
COc1cccc(CNC(=O)c2ccc(CS(=O)(=O)Cc3ccccc3C)o2)c1	-	29.1µM	23.1µM	-	-
COc1ccc(C(=O)N2CCN(c3nc4ccccc4o3)CC2)cc1OC	-	16.4µM	20.6µM	-	-
O=C(Nc1ccc2c(c1)OCO2)c1cc(C2CCCN(C(=O)CCCc3ccccc3)C2)on1 (centres undefined)	.	18µM	?	.	.
COc1cccc(C(NC(C)=O)c2nc(-c3cccc(O)c3)cs2)c1 (centres undefined)	.	23µM	18µM	.	.
CNCCN(C)c1nc(-c2cccs2)nc2ccccc12	-	?	22.4µM	.	.
CCOC(=O)C1=CCC(c2cccc(C)c2)N(S(=O)(=O)c2ccc(C)cc2)C1 (centres undefined)	.	18µM	16µM	.	.
Cc1ccc(O)c(-c2cc(-c3ccccc3C)[nH]n2)c1	-	?	?	-	-
CCCCNC(=O)Cn1c(-c2ccc(OC)cc2)noc1=O	-	-	-	-	.
CCOC(=O)Cc1nnc(Nc2ccc(C(=O)NC)cc2)c2ccccc12	.	?	-	-	-
COc1ccc(N2CCN(C(=O)c3cc4c(=O)n(Cc5ccccc5)ccc4nc3C)CC2)cc1	-	?	?	-	-
CC(C)=NOC[C@@H](C)[C@H](OCc1ccccc1)C(C)C	-[21 µM]	.	.	.	.
SMILES	TDP1 block	DT40 TDP1 CPT	DT40 TDP1 no CPT	miR-21 act	uPA generation
O=C(NC1CCCCC1)c1ccc2c(c1)N(Cc1cccc(Cl)c1)C(=O)c1ccccc1S2=O (centres undefined)	-	?	?	-	.
Sc1oc(-c2ccccc2)cc1C=Nc1ccccc1	-	5.8µM	16.4µM	-	.
N#CC1(NC(=O)CSc2ccccn2)CCCCC1	-[0.505 µM]	-	-	.	-
O=C1C2C3C=CC(C3)C2C(=O)N1c1ncn[nH]1 (centres undefined)	15.8µM	-	-	-	.
CC(=O)N1CCc2cc(S(=O)(=O)CCC(=O)N3CCc4ccccc4C3)ccc21	-	?	-	-	-
O=c1[nH]c2cc3c(cc2cc1CN(Cc1ccccc1)Cc1nnnn1Cc1ccco1)OCCO3	-	?	?	-	-
Cc1cccc(Sc2ccc([N+](=O)[O-])cc2[N+](=O)[O-])n1	-	3.3µM	3.3µM	?	-
Cc1[nH]nc(-c2ccc(OCc3cnn(-c4ccccc4)c3)cc2O)c1Oc1ccccc1F	-	?	21µM	-	-
Cc1nn(C)cc1C(C(=O)NC1CCCCC1)N(CCc1ccccc1)C(=O)c1cnccn1 (centres undefined)	-	-	-	-	?
CCOC(=O)c1cc(-c2ccccc2)n(CC(=O)NC(C)(C)C)c1C	-	?	?	-	-
COc1cccc(N(C(=O)Cc2cccs2)C(C(=O)NC2CCCC2)c2ccncc2)c1 (centres undefined)	.	-	-	-	-
Cc1cc(C)c2c(=O)cc(C(=O)Nc3ccc(S(=O)(=O)N(C)Cc4ccccc4)cc3)oc2c1	-	5.8µM	?	-	.
Cn1c(CNS(=O)(=O)c2ccc(Br)cc2)n[nH]c1=S	-	-	-	-	-
CCOC(=O)c1scc(-c2ccccc2)c1S(=O)(=O)N1CCN(c2ccc(Cl)cc2)CC1	-	?	13µM	-	.
CC(=O)NCCOc1nc(N(C)C)nc(N2CCOCC2)n1	-	-	-	-	-
O=C(Nc1nccs1)c1ccccc1[N+](=O)[O-]	-	-	-	-	-
CCC1CCc2nc3sc(C(=O)Nc4ccc(C)cc4C)c(N)c3cc2C1 (centres undefined)	.	?	23.1µM	-	.
CCCN(C(=O)Cn1ncc2c1-c1ccccc1OC2)c1cccc(C)c1	-	?	16µM	?	.
O=C(N/N=C/c1ccc(Cl)cc1)c1cc2c(s1)-c1ccccc1CC2	-	3.7µM	5.2µM	-	-
COc1ccc(CCNC(=O)c2cc(S(=O)(=O)N3CCCCCC3)ccc2OC)cc1OC	-	?	?	.	-
COc1ccc(Cl)cc1NC(=O)CN(C)C(=O)c1ccc(COc2ccccc2)cc1	.	?	?	.	-
Cc1nc(-c2cccc(S(=O)(=O)N3CC(C)CC(C)C3)c2)cs1 (centres undefined)	-	?	13µM	-	-
CC(C)C(=O)N1CCC(c2nc(-c3ccc(S(=O)(=O)N4CCCC4)cc3)no2)CC1	-	?	?	-	-
COc1ccc(/C=C/C(=O)Nc2cccc(S(=O)(=O)N3CCOCC3)c2)cc1OC	-	?	16µM	.	-
CN(C)CCCNC(=O)c1cccc(-c2ccc3nncn3c2)c1	.	-	-	.	.
CC(C)CNC(=O)c1coc(=O)c(Br)c1	-	0.41µM	0.82µM	?	-
NC(N)=NCCC[C@H](N)C(=O)NCC(=O)N[C@@H](CC(=O)O)C(=O)O	-	.	.	.	.
CCCCC(=O)NC(c1ccc(Cl)cc1)c1ccc2cccnc2c1O (centres undefined)	.	1.3µM	1.2µM	.	-
C/C(=N\NC(=O)Cc1ccc(Cl)cc1)c1ccccc1O	.	?	0.164µM	-	-
